Assay results taken from ChEMBL document CHEMBL1961873, “Compounds: GSK PKIS; Assays: Nanosyn kinase panel” (2012).

Columns and labels:
[1] = target: Serine/threonine-protein kinase MARK2 (Homo sapiens) (UniProt Q7KZI7); settings: at 1 µM
[2] = target: PAS domain-containing serine/threonine-protein kinase (Homo sapiens) (UniProt Q96RG2); settings: at 0.1 µM
[3] = target: PAS domain-containing serine/threonine-protein kinase (Homo sapiens) (UniProt Q96RG2); settings: at 1 µM
[4] = target: Phosphorylase b kinase gamma catalytic chain, skeletal muscle/heart isoform (Homo sapiens) (UniProt Q16816); settings: at 0.1 µM
Chain of Phosphorylase b kinase gamma catalytic chain, skeletal muscle/heart isoform (Homo sapiens) (Q16816 whole entry, looked up, canonical isoform): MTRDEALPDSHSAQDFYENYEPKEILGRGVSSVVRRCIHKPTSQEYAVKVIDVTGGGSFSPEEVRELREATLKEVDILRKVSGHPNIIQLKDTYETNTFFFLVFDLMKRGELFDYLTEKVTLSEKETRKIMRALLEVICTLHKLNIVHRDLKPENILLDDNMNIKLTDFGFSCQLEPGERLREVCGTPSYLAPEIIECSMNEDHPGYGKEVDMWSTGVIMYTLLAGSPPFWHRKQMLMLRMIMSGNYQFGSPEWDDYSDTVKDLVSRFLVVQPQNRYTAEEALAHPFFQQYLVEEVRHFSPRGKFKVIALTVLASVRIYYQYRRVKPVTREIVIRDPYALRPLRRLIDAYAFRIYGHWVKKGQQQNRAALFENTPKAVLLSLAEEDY

[5] = target: Phosphorylase b kinase gamma catalytic chain, skeletal muscle/heart isoform (Homo sapiens) (UniProt Q16816); settings: at 1 µM
[6] = target: T1, Phosphorylase b kinase gamma catalytic chain, liver/testis isoform (Homo sapiens) (UniProt P15735); settings: at 0.1 µM
T1 sequence (whole entry): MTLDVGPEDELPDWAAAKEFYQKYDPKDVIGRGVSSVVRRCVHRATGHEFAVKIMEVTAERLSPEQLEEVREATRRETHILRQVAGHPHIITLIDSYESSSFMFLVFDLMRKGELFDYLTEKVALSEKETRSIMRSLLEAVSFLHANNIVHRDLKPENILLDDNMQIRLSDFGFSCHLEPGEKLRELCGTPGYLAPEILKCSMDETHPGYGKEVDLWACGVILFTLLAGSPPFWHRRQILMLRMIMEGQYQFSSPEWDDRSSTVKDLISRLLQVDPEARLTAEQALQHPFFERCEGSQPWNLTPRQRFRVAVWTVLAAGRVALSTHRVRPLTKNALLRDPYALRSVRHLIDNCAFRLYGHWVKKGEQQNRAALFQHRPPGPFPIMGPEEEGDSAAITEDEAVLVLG

[7] = target: T1, Phosphorylase b kinase gamma catalytic chain, liver/testis isoform (Homo sapiens); settings: at 1 µM
[8] = target: Serine/threonine-protein kinase pim-1 (Homo sapiens) (UniProt P11309); settings: at 0.1 µM
Chain of Serine/threonine-protein kinase pim-1 (Homo sapiens) (P11309 whole entry, looked up): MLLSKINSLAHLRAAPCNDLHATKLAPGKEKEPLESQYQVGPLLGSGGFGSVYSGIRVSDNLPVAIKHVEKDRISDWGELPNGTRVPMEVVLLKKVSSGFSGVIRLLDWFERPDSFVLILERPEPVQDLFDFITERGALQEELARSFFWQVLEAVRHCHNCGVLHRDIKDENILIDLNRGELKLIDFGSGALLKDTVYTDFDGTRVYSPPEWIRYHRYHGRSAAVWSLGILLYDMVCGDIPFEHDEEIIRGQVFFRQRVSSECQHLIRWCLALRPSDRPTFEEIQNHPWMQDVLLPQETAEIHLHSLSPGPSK

[9] = target: Serine/threonine-protein kinase pim-1 (Homo sapiens) (UniProt P11309); settings: at 1 µM
[10] = target: Serine/threonine-protein kinase pim-2 (Homo sapiens) (UniProt Q9P1W9); settings: at 0.1 µM
[11] = target: Serine/threonine-protein kinase pim-2 (Homo sapiens) (UniProt Q9P1W9); settings: at 1 µM
[12] = target: Serine/threonine-protein kinase pim-3 (Homo sapiens) (UniProt Q86V86); settings: at 0.1 µM
[13] = target: Serine/threonine-protein kinase pim-3 (Homo sapiens) (UniProt Q86V86); settings: at 1 µM
[14] = target: T2, MAP kinase-activated protein kinase 5 (Homo sapiens) (UniProt Q8IW41); settings: at 0.1 µM
T2 sequence (whole entry): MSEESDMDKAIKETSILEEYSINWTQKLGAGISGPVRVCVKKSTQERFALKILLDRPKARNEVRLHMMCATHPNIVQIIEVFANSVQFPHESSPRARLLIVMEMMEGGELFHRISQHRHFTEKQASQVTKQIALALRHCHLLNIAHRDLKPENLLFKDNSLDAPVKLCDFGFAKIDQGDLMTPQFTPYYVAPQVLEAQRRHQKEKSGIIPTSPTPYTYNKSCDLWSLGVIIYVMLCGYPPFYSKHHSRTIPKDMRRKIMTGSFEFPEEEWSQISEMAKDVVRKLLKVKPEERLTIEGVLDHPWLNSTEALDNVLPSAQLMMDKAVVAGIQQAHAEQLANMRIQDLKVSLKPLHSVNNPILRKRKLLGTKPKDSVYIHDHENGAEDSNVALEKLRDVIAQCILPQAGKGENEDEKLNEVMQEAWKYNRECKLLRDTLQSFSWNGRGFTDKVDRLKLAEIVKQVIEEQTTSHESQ

[15] = target: T2, MAP kinase-activated protein kinase 5 (Homo sapiens); settings: at 1 µM
[16] = target: Serine/threonine-protein kinase SIK1 (Homo sapiens) (UniProt P57059); settings: at 0.1 µM
Chain of Serine/threonine-protein kinase SIK1 (Homo sapiens) (P57059 whole entry): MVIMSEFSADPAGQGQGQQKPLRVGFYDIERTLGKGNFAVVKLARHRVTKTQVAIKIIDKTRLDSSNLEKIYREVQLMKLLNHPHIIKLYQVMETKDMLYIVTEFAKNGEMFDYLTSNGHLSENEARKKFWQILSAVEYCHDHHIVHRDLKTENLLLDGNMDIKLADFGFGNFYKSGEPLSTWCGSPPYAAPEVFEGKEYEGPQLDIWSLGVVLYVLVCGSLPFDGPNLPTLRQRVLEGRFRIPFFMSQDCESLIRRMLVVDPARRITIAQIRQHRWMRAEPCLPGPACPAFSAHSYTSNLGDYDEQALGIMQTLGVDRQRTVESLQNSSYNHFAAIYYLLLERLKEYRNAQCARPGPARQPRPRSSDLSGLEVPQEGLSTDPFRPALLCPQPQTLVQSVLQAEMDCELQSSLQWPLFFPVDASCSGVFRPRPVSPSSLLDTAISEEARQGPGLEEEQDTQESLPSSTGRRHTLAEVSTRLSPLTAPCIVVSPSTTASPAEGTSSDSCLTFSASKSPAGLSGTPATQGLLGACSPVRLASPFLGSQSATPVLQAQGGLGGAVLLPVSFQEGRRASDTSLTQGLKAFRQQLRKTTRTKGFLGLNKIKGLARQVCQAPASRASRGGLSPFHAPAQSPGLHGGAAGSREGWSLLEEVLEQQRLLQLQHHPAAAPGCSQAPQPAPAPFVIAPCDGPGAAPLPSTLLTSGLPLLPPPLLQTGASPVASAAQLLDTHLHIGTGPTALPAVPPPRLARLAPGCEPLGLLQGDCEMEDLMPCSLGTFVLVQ

[17] = target: Serine/threonine-protein kinase SIK1 (Homo sapiens) (UniProt P57059); settings: at 1 µM
[18] = target: Serine/threonine-protein kinase SIK2 (Homo sapiens) (UniProt Q9H0K1); settings: at 0.1 µM
Chain of Serine/threonine-protein kinase SIK2 (Homo sapiens) (Q9H0K1 whole entry, looked up): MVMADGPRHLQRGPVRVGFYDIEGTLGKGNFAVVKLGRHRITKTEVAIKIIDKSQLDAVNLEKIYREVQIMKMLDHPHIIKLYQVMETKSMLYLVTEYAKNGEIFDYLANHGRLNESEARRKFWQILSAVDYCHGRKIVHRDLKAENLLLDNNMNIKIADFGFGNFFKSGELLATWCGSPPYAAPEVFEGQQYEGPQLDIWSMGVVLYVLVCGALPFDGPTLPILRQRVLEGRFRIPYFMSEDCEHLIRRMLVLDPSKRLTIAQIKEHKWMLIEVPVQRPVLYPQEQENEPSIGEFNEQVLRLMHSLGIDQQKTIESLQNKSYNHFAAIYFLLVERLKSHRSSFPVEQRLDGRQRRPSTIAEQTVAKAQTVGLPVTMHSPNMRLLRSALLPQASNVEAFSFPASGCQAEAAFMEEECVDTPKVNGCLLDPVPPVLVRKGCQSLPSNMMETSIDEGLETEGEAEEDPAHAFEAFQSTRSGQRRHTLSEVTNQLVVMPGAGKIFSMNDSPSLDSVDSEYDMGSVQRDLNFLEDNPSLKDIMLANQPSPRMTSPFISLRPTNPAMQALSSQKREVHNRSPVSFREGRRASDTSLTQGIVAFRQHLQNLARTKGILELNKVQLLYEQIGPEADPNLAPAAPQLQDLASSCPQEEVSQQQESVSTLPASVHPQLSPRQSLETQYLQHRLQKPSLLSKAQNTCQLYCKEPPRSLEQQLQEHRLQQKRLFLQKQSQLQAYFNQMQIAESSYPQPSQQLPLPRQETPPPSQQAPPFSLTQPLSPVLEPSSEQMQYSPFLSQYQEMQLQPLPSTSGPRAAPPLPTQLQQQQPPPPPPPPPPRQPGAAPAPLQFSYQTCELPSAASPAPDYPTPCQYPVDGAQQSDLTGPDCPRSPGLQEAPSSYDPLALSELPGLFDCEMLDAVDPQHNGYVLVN

[19] = target: Serine/threonine-protein kinase SIK2 (Homo sapiens) (UniProt Q9H0K1); settings: at 1 µM
[20] = target: T3, Serine/threonine-protein kinase TBK1 (Homo sapiens) (UniProt Q9UHD2); settings: at 0.1 µM;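 further: values are the mean TBK1 inhibition, taken from the GSK PKIS screening data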
T3 sequence (whole entry): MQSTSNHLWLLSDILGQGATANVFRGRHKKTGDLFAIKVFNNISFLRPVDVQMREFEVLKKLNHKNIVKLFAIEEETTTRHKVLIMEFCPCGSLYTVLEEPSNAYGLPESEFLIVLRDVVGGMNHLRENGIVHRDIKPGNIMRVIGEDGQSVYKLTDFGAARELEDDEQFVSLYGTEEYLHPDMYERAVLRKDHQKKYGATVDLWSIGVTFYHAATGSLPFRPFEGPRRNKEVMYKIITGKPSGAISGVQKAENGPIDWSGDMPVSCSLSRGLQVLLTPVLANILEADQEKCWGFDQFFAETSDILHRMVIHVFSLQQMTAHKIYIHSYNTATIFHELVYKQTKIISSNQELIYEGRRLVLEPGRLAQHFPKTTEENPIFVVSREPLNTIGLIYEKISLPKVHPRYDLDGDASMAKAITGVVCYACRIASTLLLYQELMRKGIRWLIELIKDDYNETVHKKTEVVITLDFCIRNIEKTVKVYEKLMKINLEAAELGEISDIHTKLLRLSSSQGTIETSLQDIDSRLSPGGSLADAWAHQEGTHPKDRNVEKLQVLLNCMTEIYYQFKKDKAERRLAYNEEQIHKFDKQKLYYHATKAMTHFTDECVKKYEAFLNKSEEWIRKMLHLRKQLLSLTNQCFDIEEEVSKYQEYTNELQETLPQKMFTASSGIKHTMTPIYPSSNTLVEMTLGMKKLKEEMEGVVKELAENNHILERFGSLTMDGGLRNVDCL

Chain of Serine/threonine-protein kinase MARK2 (Homo sapiens) (Q7KZI7 whole entry, the tested form may be a part): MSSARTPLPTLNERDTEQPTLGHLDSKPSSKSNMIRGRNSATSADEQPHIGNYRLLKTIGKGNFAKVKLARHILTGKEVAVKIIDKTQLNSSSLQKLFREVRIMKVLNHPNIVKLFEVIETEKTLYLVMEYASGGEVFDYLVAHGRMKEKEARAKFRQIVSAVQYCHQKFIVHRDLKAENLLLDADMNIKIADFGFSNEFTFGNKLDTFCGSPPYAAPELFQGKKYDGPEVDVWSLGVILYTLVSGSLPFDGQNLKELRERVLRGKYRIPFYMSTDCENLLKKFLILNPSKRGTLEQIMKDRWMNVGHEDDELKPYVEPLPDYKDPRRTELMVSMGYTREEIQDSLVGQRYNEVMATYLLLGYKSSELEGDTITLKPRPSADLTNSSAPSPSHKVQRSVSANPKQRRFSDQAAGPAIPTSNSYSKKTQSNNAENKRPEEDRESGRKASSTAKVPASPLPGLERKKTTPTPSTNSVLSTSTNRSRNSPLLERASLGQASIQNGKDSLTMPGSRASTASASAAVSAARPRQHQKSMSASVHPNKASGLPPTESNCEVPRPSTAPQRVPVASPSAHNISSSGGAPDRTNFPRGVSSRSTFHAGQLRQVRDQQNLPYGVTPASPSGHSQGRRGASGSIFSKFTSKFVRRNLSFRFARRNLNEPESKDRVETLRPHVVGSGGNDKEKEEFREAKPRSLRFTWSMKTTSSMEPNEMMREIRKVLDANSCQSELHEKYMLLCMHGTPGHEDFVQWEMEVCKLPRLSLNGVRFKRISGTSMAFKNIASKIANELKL
Chain of PAS domain-containing serine/threonine-protein kinase (Homo sapiens) (Q96RG2 whole entry, the tested form may be a part, canonical isoform): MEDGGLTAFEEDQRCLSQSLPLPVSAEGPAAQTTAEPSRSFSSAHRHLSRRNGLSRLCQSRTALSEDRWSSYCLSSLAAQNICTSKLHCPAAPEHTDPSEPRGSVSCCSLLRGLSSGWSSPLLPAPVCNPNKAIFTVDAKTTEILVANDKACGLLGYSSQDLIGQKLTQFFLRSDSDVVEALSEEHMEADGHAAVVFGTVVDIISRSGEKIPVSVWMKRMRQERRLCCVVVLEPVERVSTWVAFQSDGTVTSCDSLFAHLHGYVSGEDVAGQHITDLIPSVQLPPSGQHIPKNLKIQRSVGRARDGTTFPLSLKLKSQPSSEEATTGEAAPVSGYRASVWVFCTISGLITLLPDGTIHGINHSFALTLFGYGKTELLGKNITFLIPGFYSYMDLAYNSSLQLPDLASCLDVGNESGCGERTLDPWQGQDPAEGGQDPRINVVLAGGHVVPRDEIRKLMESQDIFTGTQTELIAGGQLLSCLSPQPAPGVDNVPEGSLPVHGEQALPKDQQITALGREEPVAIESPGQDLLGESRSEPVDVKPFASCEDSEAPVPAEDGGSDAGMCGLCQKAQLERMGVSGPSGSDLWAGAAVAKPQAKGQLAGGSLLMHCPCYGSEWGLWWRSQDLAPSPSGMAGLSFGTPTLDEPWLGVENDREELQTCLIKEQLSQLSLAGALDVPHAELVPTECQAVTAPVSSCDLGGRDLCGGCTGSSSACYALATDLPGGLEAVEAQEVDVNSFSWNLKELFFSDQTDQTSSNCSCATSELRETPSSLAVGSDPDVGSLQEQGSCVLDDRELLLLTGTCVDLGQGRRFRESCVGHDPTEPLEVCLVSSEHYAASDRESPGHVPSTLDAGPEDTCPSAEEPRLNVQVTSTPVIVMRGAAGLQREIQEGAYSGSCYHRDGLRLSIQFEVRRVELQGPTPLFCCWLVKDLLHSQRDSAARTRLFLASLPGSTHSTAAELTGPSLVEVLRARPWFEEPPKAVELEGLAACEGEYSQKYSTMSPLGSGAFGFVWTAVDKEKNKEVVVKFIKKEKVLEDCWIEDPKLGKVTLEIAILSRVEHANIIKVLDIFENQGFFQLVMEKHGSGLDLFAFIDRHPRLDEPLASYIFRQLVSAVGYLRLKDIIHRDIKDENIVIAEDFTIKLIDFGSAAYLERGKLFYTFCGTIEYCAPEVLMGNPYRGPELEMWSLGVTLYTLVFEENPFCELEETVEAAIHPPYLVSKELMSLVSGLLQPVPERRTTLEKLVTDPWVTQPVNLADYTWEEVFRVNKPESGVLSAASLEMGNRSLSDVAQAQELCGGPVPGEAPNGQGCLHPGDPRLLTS

| Structure (SMILES) | inhibition [1] [%] | inhibition [2] [%] | inhibition [3] [%] | inhibition [4] [%] | inhibition [5] [%] | inhibition [6] [%] | inhibition [7] [%] | inhibition [8] [%] | inhibition [9] [%] | inhibition [10] [%] | inhibition [11] [%] | inhibition [12] [%] | inhibition [13] [%] | inhibition [14] [%] | inhibition [15] [%] | inhibition [16] [%] | inhibition [17] [%] | inhibition [18] [%] | inhibition [19] [%] | inhibition [20] [%] |
| --- | --- | --- | --- | --- | --- | --- | --- | --- | --- | --- | --- | --- | --- | --- | --- | --- | --- | --- | --- | --- |
| CS(=O)(=O)CCN(CC#N)Cc1ccc(-c2ccc3ncnc(Nc4ccc(OCc5cccc(F)c5)c(Cl)c4)c3c2)o1 | -1.1 | -0.15 | -0.89 | 2.68 | 5.37 | 1.91 | 1.52 | -1.56 | -0.76 | -4.12 | -3.72 | -0.61 | -0.3 | 0.76 | 1.23 | 4.78 | 9.27 | 1.11 | 0.48 | 0.72 |
| CC1=C(C(=O)Nc2ccc3[nH]ncc3c2)C(c2ccc3ccccc3c2)CC(=O)N1 (stereo not given) | 0.34 | -0.4 | -1.53 | 2.21 | 1.29 | 2.37 | 1.22 | 0.24 | -0.93 | 0.51 | 0.77 | -0.19 | 0.74 | 0.65 | 1.3 | 4.02 | 1.28 | 5.77 | 4.09 | -1.92 |
| CCn1c(-c2nonc2N)nc2c(C#CC(C)(C)O)nc(OC[C@@H](N)c3ccccc3)cc21 | 13.6 | 0.65 | 16 | 0.84 | 4.71 | -2.07 | -2.54 | 1.15 | 3.59 | 0.23 | 2.38 | 0.56 | 5.51 | -0.92 | -1.02 | 1.01 | 0.3 | -1.91 | 1.75 | 0.4 |
| CCn1c(-c2nonc2N)nc2cncc(C(=O)N3CCNCC3)c21 | 2.03 | -1.71 | -0.89 | 3.09 | 4.51 | 8.34 | 7.28 | 0.31 | 2.05 | -0.98 | -0.88 | 0.06 | 2.39 | 2.77 | 2.41 | 4.86 | 14.2 | 6 | 6.58 | 6.79 |
| [O-][S+]1CCN(Cc2ccc(-c3ccc4ncnc(Nc5ccc(OCc6ccccc6)c(F)c5)c4c3)o2)CC1 | 0.88 | -0.22 | -1.35 | 1.18 | -5.45 | 2.22 | 0.5 | 0.8 | 0.1 | -0.49 | 0.23 | -1.55 | -1.98 | 0.41 | -0.19 | 3.06 | 3.96 | 3.09 | 5.38 | 1.1 |
| CC1=C(C(=O)Nc2ccc3[nH]ncc3c2)C(c2ccc(F)cc2)NC(=O)N1 (stereo not given) | 3.63 | -0.71 | -0.21 | 4.98 | 4.43 | 0.63 | 2.08 | 0.13 | -0.04 | -0.16 | -0.13 | 0.21 | -0.69 | 2.17 | 0.76 | 0.84 | 3.8 | 3.04 | 1.13 | 2.82 |
